Measured values: the supplement of paper PMC12340641
In all, about 1,000 compounds were measured (“relative growth in counter assay (no AraC = 100%, AraC + DMSO = 0%)”: median about -1.1, highest 2% from about 20 on). What follows is part of a selection rich in the highest values, with near analogues and random picks from the rest.

The compounds below were run on HEK293FT dCK*-only (assay: relative growth in counter assay (no AraC = 100%, AraC + DMSO = 0%); higher = more growth rescue independent of IKZF1). Details: compound concentration: 5 uM; AraC concentration: 0.3 uM; overnight pretreatment + 4 days AraC.
Procedure: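 Growth recovery screen of the molecular-glue-like (Specs) library. HEK293FT cells expressing a dCK*-IKZF1 fusion (primary) or dCK* alone (counter) were pretreated overnight with compound at 5 uM, then given 0.3 uM AraC for 4 days. Hoechst nuclei were counted by imaging. Primary: normalised to pomalidomide (100%) and DMSO (0%), mean of 2 replicates. Counter: normalised to no-AraC (100%) and AraC+DMSO (0%), single replicate.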
With `COCC(=O)N1CCOC(c2cccc(Nc3nc(C)cs3)n2)C1` (stereo not given) the “relative growth in counter assay” value was 2.47%.
In the case of `Cc1cnc(Nc2cccc(C3CCN(CC(=O)Nc4c(F)cccc4F)CC3)n2)s1`, the “relative growth in counter assay” value is reported as -16.6%.
In the case of `Cc1cc(C)nc(NS(=O)(=O)c2ccc(NC(=O)CSc3nc(C)cc(C)n3)cc2)n1`, the “relative growth in counter assay” value is reported as -6.83%.
`Cc1cnc(Nc2cccc(C3CN(C(=O)CCC4CCCCC4)CCO3)n2)s1` (stereo not given) was tested, and the “relative growth in counter assay” value was -1.73%.
`CCCC(=O)Nc1ccc(S(=O)(=O)Nc2cc(OC)nc(OC)n2)cc1` was tested, and the “relative growth in counter assay” value was -1.4%.
In the case of `CCCCc1cnc(Nc2cccc(C3CCN(C(=O)C(C)(C)NC(=O)COC)CC3)n2)s1`, the “relative growth in counter assay” value is reported as -10.6%.
In the case of `O=C(CO)N1CCC(c2cccc(Nc3ncc(-c4ccccc4)s3)n2)CC1`, the “relative growth in counter assay” value is reported as -21.4%.
For `Cc1ccn(CCC(=O)N2CCOC(c3cccc(Nc4ncc(C)s4)n3)C2)n1` (stereo not given), the “relative growth in counter assay” value was -1.16%.
For `Cc1nc(Nc2cccc(C3CCCN3C(=O)c3cc4ccc(F)cc4[nH]3)n2)sc1C` (stereo not given), the “relative growth in counter assay” value was 9.01%.
In the case of `Cc1cnc(Nc2cccc(C3CN(C(=O)c4ccccn4)CCO3)n2)s1` (stereo not given), the “relative growth in counter assay” value is reported as -7.73%.
For `COc1ccc(-c2csc(Nc3ccc(S(=O)(=O)Nc4nc(C)cc(C)n4)cc3)n2)cc1`, the “relative growth in counter assay” value was -6.81%.
In the case of `O=S(=O)(Cc1ccccc1)Nc1ccc(S(=O)(=O)Nc2ncccn2)cc1`, the “relative growth in counter assay” value is reported as 5.8%.
For `O=C(Nc1ccc(S(=O)(=O)Nc2ncccn2)cc1)Oc1ccccc1`, the “relative growth in counter assay” value was -1.98%.
`Cc1cc(C)nc(NS(=O)(=O)c2ccc(NS(=O)(=O)/C=C/c3ccccc3)cc2)n1` was tested, and the “relative growth in counter assay” value was 5.62%.
In the case of `COc1cccc(C(=O)Nc2ccc(S(=O)(=O)Nc3ncccn3)cc2)c1`, the “relative growth in counter assay” value is reported as -5%.
With `O=C(CN1C(=O)c2ccccc2C1=O)Nc1ccc(S(=O)(=O)Nc2ncccn2)cc1` the “relative growth in counter assay” value was -1.34%.
In the case of `COc1ccc(Cl)cc1NC(=O)CSc1nnc2c(n1)[nH]c1ccc(F)cc12`, the “relative growth in counter assay” value is reported as 5.27%.
For `COc1cc2c(cc1CCC(=O)N1CCCC1c1cccc(Nc3nccs3)n1)CCC2` (stereo not given), the “relative growth in counter assay” value was -3.49%.
In the case of `COCC(=O)N1CCCC1c1cccc(Nc2ncc(C)s2)n1` (stereo not given), the “relative growth in counter assay” value is reported as 0.29%.
In the case of `COc1ccc(N2CC(C(=O)Nc3ccc(S(=O)(=O)Nc4nc(C)cc(C)n4)cc3)CC2=O)cc1` (stereo not given), the “relative growth in counter assay” value is reported as 7.32%.
With `Cc1ccc(Oc2ccc3c(c2)C(=O)N(c2ccc(C(N)=O)cc2)C3=O)cc1C` the “relative growth in counter assay” value was 3.9%.
In the case of `Cc1cnc(Nc2cccc(C3CCN(C(=O)CCc4nc5ccccc5[nH]4)CC3)n2)s1`, the “relative growth in counter assay” value is reported as -4.59%.
In the case of `Cc1cnc(Nc2cccc(C(CO)C3CCN(C(=O)c4cccc(Cl)c4F)CC3)n2)s1` (stereo not given), the “relative growth in counter assay” value is reported as -1.22%.
`Cc1cccc(N2CC(C(=O)Nc3ccc(S(=O)(=O)Nc4ncccn4)cc3)CC2=O)c1C` (stereo not given) was tested, and the “relative growth in counter assay” value was 2.21%.
In the case of `Cc1nc(Nc2cccc(C3CCN(C(=O)c4n[nH]c5c4CCCC5)CC3)n2)sc1C`, the “relative growth in counter assay” value is reported as 14%.
